# Screening data from PubChem BioAssay.
# Compounds with a hit are over-represented: about 8% of the library has one in this group of screens.
# TSHR antag – Antagonists of the Thyroid Stimulating Hormone Receptor: HTS campaign; activity change, negative = inhibition, % at 11.5 µM; 330,000 tested, 0.2% active; TSHR-expressing cells, TSH-stimulated cAMP HTRF, 2 h; stronger effect = lower value;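 active = activity change below a set negative limit, meaning inhibition stronger than a set level, cut at about -70% in these data; inconclusive = activity change between two set negative limits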
#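 TSHR-expressing cells, 200/well, pre-treated with compound, then stimulated with EC80 TSH (4nM final) for 2 hours at 37 deg C. cAMP measured by competitive HTRF: anti-cAMP cryptate antibody in lysis buffer plus cAMP-d2, read after 30 minutes at room temperature.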
# VP16 counter – VP16 counterscreen qHTS for inhibitors of ROR gamma transcriptional activity. Drosophila S2 Gal4-VP16 UAS-luciferase, luminescence, 20 h. Potency, µM (top dose mostly 53.6 µM), actives largely listed as inhibitors. 310,000 tested, 3.5% active. AID 2546, 2010;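 also: Gal4-VP16 expression switched on by copper sulfate through the metallothionein promoter; nearly all actives have a fitted effect of over 50% in size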
# FBPA coupling cs – qHTS Assay for Inhibitors of Fructose-1,6-bisphosphate Aldolase from Giardia Lamblia: Coupling assay counterscreen | activity change, negative = inhibition, % at 58.2 µM, hits read low | 290,000 tested, 0.67% active | coupling enzyme system counterscreen, AmpLite Red fluorescence | AID 2472, 2010; in the data active = activity change below about -30%
#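 Coupling enzymes only (glyceraldehyde-3-phosphate) + compound, at 57.5 uM final, 10 min RT; add substrate/coupling/AmpLite Red mix, 20 min RT; fluorescence ex 525/em 598 nm. Actives flag coupling-system interference.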
# RORg inh – qHTS for inhibitors of ROR gamma transcriptional activity | 310,000 tested, 5.4% active | Potency, µM (top dose mostly 53.6 µM), hits mostly inhibitors | AID 2551, 2010 | Drosophila S2 Gal4-RORgamma UAS-luciferase reporter, 20 h | Nuclear receptor ROR-gamma (Mus musculus), P51450; also: nearly all actives have a fitted effect of over 60% in size
#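 ROR gamma transcriptional activity was tracked as Gal4-UAS luciferase output in stably transfected Drosophila Schneider cells, with compound added 1 hr before 700 uM copper sulfate induction and a 20 hr ambient-temperature incubation.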
# ELG1 repair inh – qHTS screen for small molecules that inhibit ELG1-dependent DNA repair in human embryonic kidney (HEK293T) cells expressing luciferase-tagged ELG1; AID 504467, 2011; Potency, µM (highest dose often 46.1 µM), usual class: inhibitors; HEK293T ELG1-luciferase reporter, luminescence, 16 h; DNA damage induced by 5-fluorouridine; 330,000 tested, 2.3% active; also: nearly all actives have a fitted effect of over 55% in size
#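 Quantitative HTS, concentration-response format. 2,000 cells/well co-treated with 5-fluorouridine and compound, 16 hr in 5% CO2 at 37 °C; ONE-Glo luminescence read after 30 min.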
# Hits are given with their value; - = inactive; ? = inconclusive; . = not tested or not shown; [ ] = remark or other dose. Unless noted, calls follow the shape of the dose curve; as a rule, active = well fitted curve in the direction sought with a large enough effect; inconclusive = small, poorly fitted or top-dose-only effect, or another doubt; inactive = no such curve, though single readings can be large; an effect the other way counts as inactive or inconclusive.
SMILES,TSHR antag,VP16 counter,FBPA coupling cs,RORg inh,ELG1 repair inh
Cc1csc(=O)n1CC(=O)OCC(=O)Nc1ccc(F)c(F)c1,-,.,.,.,-
COc1cccc(/C=N/N2C(=O)CSC2=S)c1O,-,4.47µM,-,3.98µM,?
COc1cc(C(=O)O/N=C2/C=C(C)C(=O)C=C2C)cc(OC)c1OC,-,-,-,-,-
O=C(NCCC1=CCCCC1)C1CCC(CNc2nc(=S)[nH]c3ccccc23)CC1 (stereo not given),-,-,-,?,?
CCOC(=O)C1(CCCc2ccccc2)CCN(C(=O)CCOC)CC1,-,-,-,-,-
CC(=O)OCCNc1cc(N2CCN(C)CC2)c2noc3c2c1C(=O)c1ccccc1-3,-,-,-,-,-
CCCN1CNC(=S)N(c2cc(C)ccc2C)C1,-,11.2µM,-,12.6µM,-
O=C(Nc1cccc2cccnc12)c1ccc(Br)o1,-,-[0.365 µM],-,?,?
CC1CCN(C(=S)c2ccc(N(C)C)cc2)CC1,-,-,-,13µM,?
S=C(NCCc1ccc(Cl)cc1)NC1CCCCC1,-,5µM,-,3.5µM,?
C/C=C/OC(=O)NC(c1ccccc1)[C@@]1(C(=O)OC)CCCC1=O (stereo not given in full),.,-[10 µM],-,-[10 µM],.
O=C(N/C=N/O)C(c1ccccc1)c1ncc(C(F)(F)F)cc1Cl (stereo not given),-,-,-,-,-
COC(=O)C(CC(C)C)NS(=O)(=O)c1ccccc1Br (stereo not given),.,-,-,?,.
COc1cccc(NS(=O)(=O)c2ccc3[nH]cc(C(=O)NCCC(C)C)c(=O)c3c2)c1,-,?,-,-,18µM
CSc1nnc(NC(=O)c2nc(S(=O)(=O)Cc3cccc(C)c3)ncc2Cl)s1,?,18µM,.,?,-
CC1CC(C)CN(C(=S)SCc2nc(N)nc(Nc3ccccc3)n2)C1 (stereo not given),-,?,-,5.62µM,?
S=C(NCc1ccccc1)N1CCCCC1,-,-,-,?,-
CC(C)NC(=O)N1CCCC2(CCN(C(=O)c3ccncc3)CC2)C1,.,-,-,-,.
COc1ccc(-c2cc(C(=O)Nc3sc4c(c3C#N)CCCC4)c3ccccc3n2)cc1,-,-,-,-,?
O=C(NC(=S)Nc1nc(-c2ccccc2)cs1)c1ccco1,-,?,-,3.55µM,-
O=C(Nc1ccc(NC(=O)c2ccc([N+](=O)[O-])o2)cc1Cl)c1ccco1,-,-,-,-,-
N#CCCN(C(=O)CCl)c1cccc(Cl)c1,-,-,-,13µM,?
COC(CNC(=O)c1ccc2c(c1)nc(C)n2-c1cccc(C)c1)OC,-,-,-,-,-
COc1cc(O)c(C(CC(=O)N2CCCC(C)C2)c2cc(OC)c(OC)c(OC)c2)c(OC)c1 (stereo not given),-,-,-,-,-
O=S(=O)(c1ccccc1)N1CCN(c2cc(-c3ccccc3)nc3ncnn23)CC1,-,5.6µM,-,?,?
SMILES,TSHR antag,VP16 counter,FBPA coupling cs,RORg inh,ELG1 repair inh
O=C(NNC(=S)NC(=O)c1ccc(Br)cc1)c1ccc([N+](=O)[O-])cc1,-,?,-,11µM,-
Cc1ccc(Cn2nnc3c(=O)[nH]c(C4CCN(S(=O)(=O)Cc5ccccc5)CC4)nc32)cc1,-,?,-,?,15µM
CCOC(=O)c1sc(NC(=O)c2cc(-c3ccc(C)cc3)nc3ccccc23)c(C#N)c1C,-,-,-,-,?
CCCC[C@@H]1C[C@H]1C(NC(=O)Cc1ccccc1)c1ccc(-c2ccccc2)cc1 (stereo not given in full),.,-,-,-,.
O=C(Nc1nc2ccccc2[nH]1)c1ccccc1OC(F)F,-,10µM,-,7.9µM,?
Cc1cccc(N2CCN(C(=O)c3cccc(S(=O)(=O)N4CCCCC4)c3)CC2)c1C,-,.,.,.,13µM
Cc1cc(=O)n(Cc2ccc(OC(C)C)cc2)c(=S)[nH]1,-,?,-,7.9µM,-
CCCOc1ccc(-c2c(C(=O)N/N=C/c3ccc(OC)cc3)nnn2-c2nonc2N)cc1,-,?,-,15.8µM,?
